# Reference: PubChem BioAssay (NCI)
# Compounds without any hit were thinned out: in the full panel of roughly 83,000, 20% have a hit.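 Cell lines were cultured in 96-well plates, exposed to a single compound concentration, and assessed for percent growth 48 hours later.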 Unmarked numbers belong to inactive results. Activity calls are given as the source filed them. How the source made its calls: active means growth percent below 10; inactive means the rest.
# System: SK-OV-3 ovarian
# Assay: NCI-60 one-dose screen, 48 h (100 = growth as untreated, 0 = no growth, -100 = all killed)
# Conditions: 10 µM unless noted
row,Structure (SMILES),growth
1,CCN(CC)C(=O)O/N=C(/C)c1ccccc1,111%
2,C=C1C(=O)O[C@H]2[C@H]1CC/C(COC(=O)NCc1ccc(Cn3c(=O)sn(CCCl)c3=O)cc1)=C\CC[C@@]1(C)O[C@@H]21,85.3%
3,COc1ccc2c(c1)sc1nc(-c3ccccc3)c(-c3cccc4ccccc34)n12,10.5%
4,c1ccc(-c2nnn(-c3ccccc3)n2)cc1,106%
5,CC(C)N(C(=S)SSC(=S)N(C(C)C)C(C)C)C(C)C,112%
6,Cc1ccc2c(C)c3c(ccc4ccccc43)c[n+]2c1,83.8%
7,O=C(N/N=C/c1ccc([N+](=O)[O-])cc1)c1ccccc1Nc1ccnc(C(F)(F)F)c1,84.9%
8,CC(C)CC1NC(=O)C(CC(C)C)N(CO)C1=O (stereo not drawn),102%
9,Cc1ccccc1C1CC(=O)c2ccccc2C1C (stereo not drawn),105%
10,O=C1/C(=C/N2N=C(c3ccc(Cl)cc3)CC2c2ccccc2O)SC(=S)N1c1cccc(C(F)(F)F)c1 (stereo not drawn),74%
11,CN(C)CC(=O)c1ccc2cc(Br)c3ccccc3c2c1,69.7%
12,CCN(C(=O)CCl)C(C)(C)C(SSSC(c1ccc(Cl)cc1)C(C)(C)N(CC)C(=O)CCl)c1ccc(Cl)cc1 (stereo not drawn),87.5%
13,COc1ccc(NC(=O)Cn2c(=O)sc3c(-c4ccc(Cl)cc4)cc(-c4ccc(Cl)cc4)nc32)cc1,102%
14,COc1cccc(/C=N\Nc2ccc([N+](=O)[O-])cn2)c1O,68.7%
15,CCN(CC)CC(=O)Nc1c(C)cc(C(=O)NN)cc1C,98.7%
16,CCCC(CCC)(C(N)=O)C(=O)O,105%
17,COc1cnc2c(c1)C(=O)c1c-2n(CCCNC(C)C)c(=O)c2cc(Cl)ccc12,-5.05% (active)
18,Cc1nn(-c2cccc(Cl)c2)c(C)c1N=Nc1ccc(Br)cc1,92.3%
19,CCCCCCCCCCCCNC(=O)N[C@H](C(=O)N[C@H]1/C=C/OCCNC(=O)/C=C/[C@H](C(C)C)NC1=O)C(C)C,106%
20,Cc1ccc(C(CN(C)C)C(=O)c2ccccc2)cc1 (stereo not drawn),97.6%

row,Structure (SMILES),growth
1,CCCCCCCCCCCCCCCCCC(=O)[O][Sn]([CH2]CCC)([CH2]CCC)[CH2]CCC,-96.2% (active)
2,Cc1c2c(cc3c1[nH]c1ccccc13)C=NCC2,96.5%
3,COc1ccc(C(=O)C(CN(C)C)c2ccc(OC)cc2)cc1 (stereo not drawn),98.8%
4,CC(=O)O[C@H]1CC[C@]2(C)[C@H]3CC=C4[C@@H]5CC(C)(C)CC[C@]5(C(=O)OCC(COC(=O)C(Cl)Cl)(COC(=O)C(Cl)Cl)NC(=O)C(Cl)Cl)CC[C@@]4(C)[C@]3(C)CC[C@H]2C1(C)C,86.1%
5,COc1ccc2c(c1)C1=NN(C(=O)CO)[C@H](c3ccc(OC(F)(F)F)cc3)[C@@H]1CC2,96.3%
6,COc1ccc(Cl)cc1Nc1nc(C(F)(F)F)ccc1C(=O)NN,8.79% (active)
7,CC(C)c1cccc(C#N)c1,106%
8,COc1ccc2nc3ccccc3c(NCc3ccc(C)cc3)c2c1,52.7%
9,CS(=O)(=O)c1ccc(C(=O)N/N=C/c2ccccc2Cl)cc1,88.3%
10,CC(C)(C)c1ccc(C(=O)Nc2sc3cc(O)ccc3c2C(N)=O)cc1,115%
11,COc1cc(/C=C\c2cc(/C=C\c3ccc(O)c(OC)c3)n(C(=O)Nc3ccc(C(F)(F)F)cc3)n2)ccc1O,66.1%
12,CCOC(=O)c1cc(N)nc2ccccc12,101%
13,CCSCC1CC(O)(c2ccccc2)C(c2ccccc2)C(c2ccc(F)cc2)O1 (stereo not drawn),6.98% (active)
14,CN1C2CCC1/C(=C\c1ccc(Cl)cc1)C(=O)/C2=C/c1ccc(Cl)cc1,93.4%
15,CCOC(=O)C1=C(C)NC(=S)NC1c1ccccc1 (stereo not drawn),114%
16,C=C1C(=O)O[C@H]2[C@H]1CC/C(COC(=O)N[C@@H](Cc1c[nH]c3ccccc13)C(=O)OC)=C\CC[C@@]1(C)O[C@@H]21,78.8%
17,Cc1nc(N)nc2c1CCC(Nc1ccccc1)S2 (stereo not drawn),109%
18,COc1cc(OC)c2sc(-c3ccc(-n4cncc4-c4ccc(OC)c(N)c4)cc3)nc2c1,123%
19,COc1cc(OC)cc(-c2ccc(-c3ccc(C(=N)N)s3)s2)c1,-92.4% (active)

# System: IGROV1 ovarian
# Assay: as above
# Conditions: 10 µM unless noted
row,Structure (SMILES),growth
1,CCN(CC)C(=O)O/N=C(/C)c1ccccc1,126%
2,C=C1C(=O)O[C@H]2[C@H]1CC/C(COC(=O)NCc1ccc(Cn3c(=O)sn(CCCl)c3=O)cc1)=C\CC[C@@]1(C)O[C@@H]21,47.7%
3,COc1ccc2c(c1)sc1nc(-c3ccccc3)c(-c3cccc4ccccc34)n12,34.4%
4,c1ccc(-c2nnn(-c3ccccc3)n2)cc1,104%
5,CC(C)N(C(=S)SSC(=S)N(C(C)C)C(C)C)C(C)C,92.2%
6,Cc1ccc2c(C)c3c(ccc4ccccc43)c[n+]2c1,60.6%
7,O=C(N/N=C/c1ccc([N+](=O)[O-])cc1)c1ccccc1Nc1ccnc(C(F)(F)F)c1,75.3%
8,CC(C)CC1NC(=O)C(CC(C)C)N(CO)C1=O (stereo not drawn),106%
9,Cc1ccccc1C1CC(=O)c2ccccc2C1C (stereo not drawn),123%
10,O=C1/C(=C/N2N=C(c3ccc(Cl)cc3)CC2c2ccccc2O)SC(=S)N1c1cccc(C(F)(F)F)c1 (stereo not drawn),43.7%
11,CN(C)CC(=O)c1ccc2cc(Br)c3ccccc3c2c1,38.5%
12,CCN(C(=O)CCl)C(C)(C)C(SSSC(c1ccc(Cl)cc1)C(C)(C)N(CC)C(=O)CCl)c1ccc(Cl)cc1 (stereo not drawn),74.3%
13,COc1ccc(NC(=O)Cn2c(=O)sc3c(-c4ccc(Cl)cc4)cc(-c4ccc(Cl)cc4)nc32)cc1,92.3%
14,COc1cccc(/C=N\Nc2ccc([N+](=O)[O-])cn2)c1O,36.2%
15,CCN(CC)CC(=O)Nc1c(C)cc(C(=O)NN)cc1C,88.9%
16,CCCC(CCC)(C(N)=O)C(=O)O,119%
17,COc1cnc2c(c1)C(=O)c1c-2n(CCCNC(C)C)c(=O)c2cc(Cl)ccc12,-57% (active)
18,Cc1nn(-c2cccc(Cl)c2)c(C)c1N=Nc1ccc(Br)cc1,100%
19,CCCCCCCCCCCCNC(=O)N[C@H](C(=O)N[C@H]1/C=C/OCCNC(=O)/C=C/[C@H](C(C)C)NC1=O)C(C)C,45.2%
20,Cc1ccc(C(CN(C)C)C(=O)c2ccccc2)cc1 (stereo not drawn),88.9%

row,Structure (SMILES),growth
1,CCCCCCCCCCCCCCCCCC(=O)[O][Sn]([CH2]CCC)([CH2]CCC)[CH2]CCC,-88.7% (active)
2,Cc1c2c(cc3c1[nH]c1ccccc13)C=NCC2,105%
3,COc1ccc(C(=O)C(CN(C)C)c2ccc(OC)cc2)cc1 (stereo not drawn),86.9%
4,CC(=O)O[C@H]1CC[C@]2(C)[C@H]3CC=C4[C@@H]5CC(C)(C)CC[C@]5(C(=O)OCC(COC(=O)C(Cl)Cl)(COC(=O)C(Cl)Cl)NC(=O)C(Cl)Cl)CC[C@@]4(C)[C@]3(C)CC[C@H]2C1(C)C,89.5%
5,COc1ccc2c(c1)C1=NN(C(=O)CO)[C@H](c3ccc(OC(F)(F)F)cc3)[C@@H]1CC2,72.3%
6,COc1ccc(Cl)cc1Nc1nc(C(F)(F)F)ccc1C(=O)NN,30.3%
7,CC(C)c1cccc(C#N)c1,115%
8,COc1ccc2nc3ccccc3c(NCc3ccc(C)cc3)c2c1,17.2%
9,CS(=O)(=O)c1ccc(C(=O)N/N=C/c2ccccc2Cl)cc1,107%
10,CC(C)(C)c1ccc(C(=O)Nc2sc3cc(O)ccc3c2C(N)=O)cc1,57.9%
11,COc1cc(/C=C\c2cc(/C=C\c3ccc(O)c(OC)c3)n(C(=O)Nc3ccc(C(F)(F)F)cc3)n2)ccc1O,42.8%
12,CCOC(=O)c1cc(N)nc2ccccc12,120%
13,CCSCC1CC(O)(c2ccccc2)C(c2ccccc2)C(c2ccc(F)cc2)O1 (stereo not drawn),11.2%
14,CN1C2CCC1/C(=C\c1ccc(Cl)cc1)C(=O)/C2=C/c1ccc(Cl)cc1,68.8%
15,CCOC(=O)C1=C(C)NC(=S)NC1c1ccccc1 (stereo not drawn),97.4%
16,C=C1C(=O)O[C@H]2[C@H]1CC/C(COC(=O)N[C@@H](Cc1c[nH]c3ccccc13)C(=O)OC)=C\CC[C@@]1(C)O[C@@H]21,0.0104% (active)
17,Cc1nc(N)nc2c1CCC(Nc1ccccc1)S2 (stereo not drawn),111%
18,COc1cc(OC)c2sc(-c3ccc(-n4cncc4-c4ccc(OC)c(N)c4)cc3)nc2c1,98.2%
19,COc1cc(OC)cc(-c2ccc(-c3ccc(C(=N)N)s3)s2)c1,-67.2% (active)
